Shown are actives, neighbours in structure and some others; about 2.4% of the full set was active somewhere.
Cruzain Triton = cruzain (T. cruzi) inhibition with detergent. P25779. purified cruzain, Z-FR-AMC fluorescence, 0.01% Triton. Potency, µM, without a hit: max response, negative = inhibition, usual class: inhibitors. 200,000 compounds, 0.43% hits;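 further: plate controls were neutral wells for no effect and buffer without enzyme for full effect; nearly all actives have a fitted effect of over 40% in size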
Target sequence (P25779 123-467 limits assumed): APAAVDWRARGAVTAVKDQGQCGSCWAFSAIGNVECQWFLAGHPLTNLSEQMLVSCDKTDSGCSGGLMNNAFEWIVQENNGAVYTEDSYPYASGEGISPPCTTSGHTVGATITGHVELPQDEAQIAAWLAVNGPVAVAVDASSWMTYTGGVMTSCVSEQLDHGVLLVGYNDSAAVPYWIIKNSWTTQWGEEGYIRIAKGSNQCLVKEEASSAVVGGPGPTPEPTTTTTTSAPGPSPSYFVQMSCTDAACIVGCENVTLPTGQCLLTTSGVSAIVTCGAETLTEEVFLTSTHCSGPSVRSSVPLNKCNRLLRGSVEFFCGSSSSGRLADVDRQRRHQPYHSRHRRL
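Purified cruzain (1.5 nM final) was preincubated with compounds for 15 min at room temperature in 100 mM sodium acetate pH 5.5, 5 mM DTT, 0.01% Triton X-100. Reaction started with 2 uM Z-FR-AMC; AMC fluorescence change over 60 s gave activity.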
Cruzain inh noDet = blocks cruzain activity in detergent-free assay; P25779; purified cruzain, Z-FR-AMC fluorescence, no detergent; Potency, µM, without a hit: max response, negative = inhibition, usual class: inhibitors; 200,000 compounds, 2.3% hits; AID 1476;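 further: plate controls were enzyme without inhibitor for no effect and buffer without enzyme for full effect; nearly all actives have a fitted effect of over 40% in size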
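Detergent-free condition (0.00005% Triton X-100) in acetate buffer pH 5.5 with DTT. 1.5 nM enzyme and compound were pre-mixed 15 min, then 2 uM Z-FR-AMC substrate added; reaction progress from fluorescence change between first and third reads (60 s).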
* = called active by the depositor; ! = repeats disagree. The call rests on the fitted dose curve; in most records, active means well fitted curve in the direction sought with a large enough effect; inconclusive means small, poorly fitted or top-dose-only effect, or another doubt; inactive means no such curve, though single readings can be large; an effect the other way counts as inactive or inconclusive. Potency means the concentration at half of the fitted maximal effect.

Results for CN1CCc2nc3sc(C(=O)c4ccc(F)cc4)c(N)c3cc2C1 ?
Cruzain Triton: -6.2%; Cruzain inh noDet: -0.9%

Results for COc1ccc(NC(=O)N2CCc3c([nH]c4ccc(OC)cc34)C2c2ccc(OC)cc2)cc1 (configuration not stated) ?
Cruzain Triton: -6.4%; Cruzain inh noDet: inconclusive

How did CCOC(=O)CC(=O)CSc1nc2sc(C)cc2c(=O)n1Cc1ccco1 do in these assays?
Cruzain Triton: -5.7%; Cruzain inh noDet: -16.2%

What do the screens show for `Cc1ccc(CC(=O)N(Cc2nc(-c3ccc(C)cc3)no2)C(C)C)cc1`?
Cruzain Triton: -3.0%; Cruzain inh noDet: 23.5%

What do the screens show for `COc1ccc(/C=C\c2onc(C)c2S(=O)(=O)N2CCC(C(=O)Nc3cccc(C)c3C)CC2)cc1`?
Cruzain Triton: -2.5%; Cruzain inh noDet: -20.0%

Results for COc1cccc(-c2ccc(C#N)c(SCC(=O)NCCc3cccc(Cl)c3)n2)c1 ?
Cruzain Triton: -4.0%; Cruzain inh noDet: 31.6µM*

Results for Clc1ccccc1-c1nc(Nc2ccccc2)nc2ccc(Br)cc12 ?
Cruzain Triton: -1.2%; Cruzain inh noDet: 25.1µM*

What do the screens show for `O=S(=O)(c1ccc(Cl)cc1)c1nc(-c2cccc(Br)c2)oc1NCc1ccccc1`?
Cruzain Triton: -11.5%; Cruzain inh noDet: 12.6µM*

What do the screens show for `Cc1cccc(C)c1NC(=O)NCCc1c[nH]c2ccccc12`?
Cruzain Triton: -4.6%; Cruzain inh noDet: 18.6%

What do the screens show for `Cc1sc(NC(=O)c2cccc([N+](=O)[O-])c2)c(C(N)=O)c1-c1ccc(C(C)(C)C)cc1`?
Cruzain Triton: 3.9%; Cruzain inh noDet: 12.6µM*

How did COC(=O)C1(C(=O)OC)CC2=CC(CC2=O)Cc2ccccc2[C@@H]1C[N+](=O)[O-] (some centres not stated) do in these assays?
Cruzain Triton: 1.9%; Cruzain inh noDet: -7.9%

What do the screens show for `Nc1nc(NCC2CCC(CNS(=O)(=O)c3cccc4ccccc34)CC2)nc2ccccc12` (configuration not stated)?
Cruzain Triton: -7.2%; Cruzain inh noDet: inconclusive

What do the screens show for `CCOC(=O)C1CCN(C(=O)c2ccc(NC(=O)c3nsc4ccccc34)cc2)CC1`?
Cruzain Triton: -3.5%; Cruzain inh noDet: 7.5%

What do the screens show for `CCOC(=O)c1cccc(NC(=O)/C=C/c2ccc3c(c2)OCO3)c1`?
Cruzain Triton: -8.0%; Cruzain inh noDet: -10.7%

What do the screens show for `O=C(NCc1ccc(OC(F)(F)F)cc1)C12CN(Cc3ccccc3)CC1C(c1cccc([N+](=O)[O-])c1)=NO2` (configuration not stated)?
Cruzain Triton: 1.0%; Cruzain inh noDet: 20µM*

How did C[C@@]1([C@@H](NC(=O)c2cccs2)c2ccc(-c3ccccc3)cc2)C[C@H]1C1CCCCC1 do in these assays?
Cruzain Triton: -1.9%; Cruzain inh noDet: 7.94µM*

What do the screens show for `Cc1cc(C)cc(-n2c(SCC(=O)Nc3ccc4c(c3)OCO4)nc3c([nH]c4ccccc43)c2=O)c1`?
Cruzain Triton: -1.8%; Cruzain inh noDet: 6.31µM*

How did O=C(Nc1nc2c(F)cc(F)cc2s1)c1ccc(S(=O)(=O)N2CCc3ccccc32)cc1 do in these assays?
Cruzain Triton: -1.3%; Cruzain inh noDet: -17.3%

How did COC(=O)c1ccc(C2Nc3c(C)cccc3-c3cc(C)nn32)cc1 (configuration not stated) do in these assays?
Cruzain Triton: -21.8%; Cruzain inh noDet: inconclusive

What do the screens show for `C=CCNC(=S)N/N=C/c1ccc(-c2cc(Cl)ccc2Cl)o1`?
Cruzain Triton: 0.8%; Cruzain inh noDet: 7.94µM*

How did COc1ccc2ncc3c(-c4ccc(C)c(C)c4)nn(CC(=O)Nc4ccccc4)c3c2c1 do in these assays?
Cruzain Triton: -3.0%; Cruzain inh noDet: -27.6%

What do the screens show for `CCCn1c(-c2ccc(F)cc2)nc2c(NCC(C)(C)CN(C)C)nc(C)nc21`?
Cruzain Triton: -3.1%; Cruzain inh noDet: -3.2%

Results for Cc1sc(NC(=S)NC(=O)CCc2ccccc2)c(C(N)=O)c1C ?
Cruzain Triton: -0.1%; Cruzain inh noDet: 3.98µM*

What do the screens show for `COc1ccc(C(=O)N/N=C(/C)c2ccc(N3CCCCC3)cc2)cc1`?
Cruzain Triton: -14.8%; Cruzain inh noDet: inconclusive

How did Oc1cccc(NC(=S)Nc2ccc(SC(F)F)cc2)c1 do in these assays?
Cruzain Triton: -5.4%; Cruzain inh noDet: -2.1%

How did N#C/C(=C\c1ccc(-c2ccc(Br)cc2)o1)C(=O)Nc1ccccc1O do in these assays?
Cruzain Triton: -0.4%; Cruzain inh noDet: 14.7%

How did CCCC/C=C/C(NC(=O)c1ccc(-c2ccccc2)cc1)c1ccccc1 (configuration not stated) do in these assays?
Cruzain Triton: 5.5%; Cruzain inh noDet: 15.8µM*

Results for O=C(Nc1cccc(Cl)c1N1CCCCC1)c1ccc2c(c1)OCCO2 ?
Cruzain Triton: -5.2%; Cruzain inh noDet: -11.9%

Results for COc1cccc(N2CCN(CC(=O)NCc3cccs3)CC2)c1 ?
Cruzain Triton: 0.8%; Cruzain inh noDet: -3.5%

Results for CCOC(=O)c1c(C)oc2nc(C)nc(NCCCN3CCN(c4cccc(C)c4)C(C)C3)c12 (configuration not stated) ?
Cruzain Triton: 0.0%; Cruzain inh noDet: -1.6%

Results for COc1ccc(NC(=O)CSc2nc(O)cc(=O)n2C)cc1 ?
Cruzain Triton: -25.0%; Cruzain inh noDet: 15.8µM*

Results for COC(=O)c1ccc(NC(=O)CSc2nc(=O)[nH]c3c2CCCC3)cc1 ?
Cruzain Triton: -0.4%; Cruzain inh noDet: 8.5%

What do the screens show for `O=C(O)C1Cc2c([nH]c3ccccc23)C(c2coc3ccccc3c2=O)N1` (configuration not stated)?
Cruzain Triton: 1.0%; Cruzain inh noDet: -11.1%

What do the screens show for `COc1ccc(C(=O)Nc2ccc(C)cc2C(=O)c2ccccc2)cc1`?
Cruzain Triton: -3.8%; Cruzain inh noDet: -3.1%

Results for COc1ccc(-c2noc(CNC(=O)c3ccccc3Br)n2)cc1 ?
Cruzain Triton: -0.9%; Cruzain inh noDet: 5.4%

What do the screens show for `CCc1ccc(S(=O)(=O)NCc2ccc3c(c2)CCN3C(=O)c2ccc(C)cc2)cc1`?
Cruzain Triton: -2.7%; Cruzain inh noDet: inconclusive

What do the screens show for `O=C(c1ccc(F)cc1)c1ccc(N2CCCC2)cc1`?
Cruzain Triton: -6.5%; Cruzain inh noDet: 2.3%

How did CC1(C)S[C@@H]2[C@H](NC(=O)Cc3ccccc3)C(=O)N2[C@@H]1C(=O)O do in these assays?
Cruzain Triton: -2.1%; Cruzain inh noDet: 3.3%

What do the screens show for `Cc1cccc(Nc2nc(N)c([N+](=O)[O-])c(N3CCC(C)CC3)n2)c1`?
Cruzain Triton: -8.1%; Cruzain inh noDet: 2.8%

What do the screens show for `COc1ccc(CNC(=O)C2CCCCN2S(=O)(=O)c2ccc(F)cc2)cc1` (configuration not stated)?
Cruzain Triton: -2.0%; Cruzain inh noDet: -14.0%

Results for Cc1ccc(NC(=O)CSc2nsc(SCC(=O)Nc3ccc(C)cc3C)c2C#N)c(C)c1 ?
Cruzain Triton: -8.3%; Cruzain inh noDet: 10µM*

Results for CCC(CC)C(=O)N1CCc2cc(OC)c(OC)cc2C1COc1ccc(C(=O)OC)cc1 (configuration not stated) ?
Cruzain Triton: 1.2%; Cruzain inh noDet: inconclusive

What do the screens show for `O=C(CSc1ccc(Cl)cc1)Nc1ccc(-c2nc3ccccc3[nH]2)cc1`?
Cruzain Triton: inconclusive; Cruzain inh noDet: 20µM*

What do the screens show for `Clc1ccc(-n2ncc3c(NCC4CCCO4)ncnc32)cc1` (configuration not stated)?
Cruzain Triton: -1.9%; Cruzain inh noDet: -9.1%

How did COc1ccc(C(=O)OC(C(=O)c2ccccc2)c2ccccc2)cc1 (configuration not stated) do in these assays?
Cruzain Triton: -0.8%; Cruzain inh noDet: -8.8%

What do the screens show for `CCOc1ccccc1NC(=O)Cn1c(=O)n(CCCC(=O)NCCOC)c(=O)c2cc(OC)c(OC)cc21`?
Cruzain Triton: 0.9%; Cruzain inh noDet: -14.9%

How did COc1cccc(N2CCN(C(=O)C3CCCN(S(=O)(=O)c4ccc(Br)s4)C3)CC2)c1 (configuration not stated) do in these assays?
Cruzain Triton: -4.2%; Cruzain inh noDet: -28.5%
